Screen size: about 1,300 compounds; about 380 (29%) were called active. Roughly 37% stayed inconclusive and do not appear here. This is one part of the list. Unmarked numbers belong to inactive results. Calls follow the shape of the dose curve; as a rule, active = well fitted inhibition curve with a large enough effect; inconclusive = small, poorly fitted or top-dose-only effect; inactive = flat fitted curve, though single readings scatter.
% is scaled to controls: 0 for no effect and ±100 for the full control effect; potency is read from the fitted curve at half-maximal effect.

Thyrotropin receptor (Homo sapiens), sequence (P16473 whole entry, looked up): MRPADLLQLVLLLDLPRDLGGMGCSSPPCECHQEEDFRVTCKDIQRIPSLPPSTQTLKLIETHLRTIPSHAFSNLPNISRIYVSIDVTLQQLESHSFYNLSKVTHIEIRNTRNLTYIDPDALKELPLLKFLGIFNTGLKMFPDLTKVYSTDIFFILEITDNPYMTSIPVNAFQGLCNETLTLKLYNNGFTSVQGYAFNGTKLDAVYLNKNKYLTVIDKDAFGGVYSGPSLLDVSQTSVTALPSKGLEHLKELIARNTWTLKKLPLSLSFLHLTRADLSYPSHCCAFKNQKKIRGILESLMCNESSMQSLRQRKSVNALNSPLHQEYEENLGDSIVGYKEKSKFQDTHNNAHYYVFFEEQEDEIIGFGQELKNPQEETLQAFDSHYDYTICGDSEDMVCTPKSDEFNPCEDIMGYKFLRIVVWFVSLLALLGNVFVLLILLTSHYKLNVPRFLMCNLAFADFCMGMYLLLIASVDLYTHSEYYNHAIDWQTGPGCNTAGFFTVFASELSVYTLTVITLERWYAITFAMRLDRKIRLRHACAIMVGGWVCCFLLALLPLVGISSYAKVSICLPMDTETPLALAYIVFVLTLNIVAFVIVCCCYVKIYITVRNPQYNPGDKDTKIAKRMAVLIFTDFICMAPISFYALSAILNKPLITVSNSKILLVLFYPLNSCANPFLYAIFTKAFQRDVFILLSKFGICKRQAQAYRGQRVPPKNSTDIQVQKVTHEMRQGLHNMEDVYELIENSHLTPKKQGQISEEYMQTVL

This assay addresses Thyrotropin receptor (Homo sapiens) (UniProt P16473). Kind of assay: qHTS for antagonists of the Thyroid Stimulation Hormone Receptor: Hit Validation in Primary Screen. Also: nearly all actives have a fitted effect of over 80% in size.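 As to activity change, negative = inhibition: cells stimulated with TSH at EC80 of 4 nM during compound exposure; cAMP by competitive HTRF where cellular cAMP lowers the 665 nm FRET signal.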 As to conditions: TSHR-expressing cells, cAMP antagonist mode; series mostly up to 58 µM; activity change, negative = inhibition: at the top concentration. The source says: The thyroid-stimulating hormone receptor (TSHR) is a member of the 7 trans-membrane-spanning receptor (7TMR) family of cell surface receptors. TSHR-mediated hyperthyroidism is important in thyroid pathology. The development of small molecule antagonists of TSHR may lead to therapeutic approaches for TSHR-mediated hyperthyroidism caused by constitutively activating mutations or stimulating auto-antibodies associated with Graves' disease. Graves' disease is the leading cause of hyperthyroidism and is caused by autoantibodies that stimulate TSHR (TsAbs) causing thyroid growth and unregulated overproduction of thyroid hormones and existing treatments have liabilities (agranulocytosis). In addition, TSHRs are known to be expressed in multiple extrathyroidal tissues including bone, brain, kidney, testis, fat and cells of the immune system but the role of the TSHR in these tissues is not clear. Therefore, TSHR antagonists/inverse agonists could be used as probes of extrathyroidal TSHR function. Finally, TSHR inverse agonists, which are a subclass of antagonists that inhibit agonist-independent (or basal or constitutive) TSHR signaling, could be used to inhibit TSH-independent signaling in patients with recurrent or metastatic thyroid cancer who are receiving thyroid hormone to suppress TSH.
In collaboration between scientist from the NCGC and the NIDDK, a miniaturized HTRF high-throughput screen was developed. It's a cell based assay, where an anti cAMP antibody contains a fluorescent cryptate tag (excitation 337 nm; emission 620 nm) and the acceptor is cAMP-d2 (excitation 620 nm; emission 665 nm). When antibody and cAMP-d2 interact and are excited by a 337 nm light, a FRET occurs resulting in emission at 665 nm. The assay is competition between cAMP-d2 and cAMP (from the cell lysate). The homogeneous protocol allows for one step dispense after stimulation that is automation friendly. This is a hit validation assay using the primary screen format.
NIH Chemical Genomics Center [NCGC]
NIH Molecular Libraries Probe Centers Network [MLPCN]
Assay Provider: Marvin Gershengorn, NIDDK
1. 3ul of 200 TSHR freshly harvested cells/well are dispensed into a 1536 TC-treated white solid bottom plate.
2. Through pintool addition, 23nl of compounds and control in 100% DMSO are added to the plate.
3. Then 1ul of EC80 TSH (4nM final) is added to the plate.
4. Assay is incubated at 37 deg C for 2 hours.
5. 2ul of cAMP antibody diluted 1:20 in lysis buffer is added.
6. Immediately following, 2ul of d2 diluted 1:20 in HBSS is added seperately.
7. The assay is incubated for 30 minutes at ambient room temperature.
8. The result is obtained by using a ViewLux read-out with HTRF settings.
Take `O=C(Nc1ccc(Oc2ccc(Cl)cc2)c(Cl)c1)c1cc(I)cc(I)c1O`: the Potency is 1.51 µM (active).

For the molecule `COC(=O)C1=C(c2ccc(-c3ccccc3)c(F)c2)C[C@@H]2CC[C@H]1N2C(=O)NC(C)C`, the Potency was 23.9 µM (active).

Consider `CCN(CC)S(=O)(=O)c1ccc(NN=C(C#N)C#N)cc1`, for which the Potency was 6.01 µM (active). With `N#CC(C#N)=NNc1ccc(-n2ccc(C(F)(F)F)n2)cc1`, the Potency is 2.39 µM (active). Regarding `O=C(C1CCN(c2nc3ccc(Br)cc3s2)CC1)N1CCC2(CC1)OCCO2`, the Potency was 30.1 µM (active). Take `COc1cc(C(C)=O)ccc1OC(=O)N(C)c1ccccc1`: the “activity change, negative = inhibition” value was -4.44%. For the molecule `COC(=O)C1=C(c2ccc(-c3ccccc3)c(F)c2)C[C@@H]2CC[C@H]1N2C(=O)NCC1CC1`, the Potency is 23.9 µM (active). For the molecule `COC(=O)C1=C(c2ccc(-c3ccccc3)c(F)c2)C[C@@H]2CC[C@H]1N2C(=O)NCCc1ccccc1`, the Potency was 6.01 µM (active). `COC(=O)C1=C(c2ccc(-c3ccccc3)c(F)c2)C[C@@H]2CC[C@H]1N2C(=O)NCc1ccco1`: the Potency is 21.3 µM (active). Consider `O=C(Nc1ccc2ccccc2c1)c1nn(C23CC4CC(CC(C4)C2)C3)cc1Br`, for which the “activity change, negative = inhibition” value is -7.52%.

For the molecule `COC(=O)C1=C(c2ccc(OC(F)(F)F)cc2)C[C@@H]2CC[C@H]1N2C(=O)N1CCC(C)CC1`, the Potency was 30.1 µM (active). Turning to `CNc1cc(Cl)c2nonc2c1[N+](=O)[O-]`, the Potency is 4.78 µM (active). As for `CNc1ccc2oc(C[C@H]3O[C@@]4(CC[C@H]3C)O[C@H]([C@H](C)C(=O)c3ccc[nH]3)[C@H](C)C[C@H]4C)nc2c1C(=O)O`, the “activity change, negative = inhibition” value is -120%. With `COC(=O)C1=C(c2ccc(OCc3ccccc3)cc2)C[C@@H]2CC[C@H]1N2C(=O)NCc1cccc(OC)c1`, the “activity change, negative = inhibition” value was -13.2%. Take `N#CC(C#N)=NNc1ccc([N+](=O)[O-])cc1`: the Potency was 2.69 µM (active).

For `Nc1ccc(C2(c3ccc(N)cc3)c3ccccc3-c3ccccc32)cc1`, the Potency was 6.01 µM (active). Consider `CC12CCC3C(CC=C4CC5(CCC43C)OCCO5)C1CCC2=O` (centres undefined), for which the “activity change, negative = inhibition” value is -6.34%. As for `COC(=O)C1=C(c2ccc(-c3ccccc3)c(F)c2)C[C@@H]2CC[C@H]1N2C(=O)NCCOc1ccccc1`, the Potency was 5.36 µM (active). On to `COC(=O)C1=C(c2ccc(-c3ccccc3)c(F)c2)C[C@@H]2CC[C@H]1N2C(=O)NCCCOC(C)C`, for which the Potency is 23.9 µM (active). `Oc1ccc(Cl)cc1Cc1cc(Cl)ccc1O`: the Potency is 30.1 µM (active). On to `Cc1ccccc1-c1nc(CS(=O)CC(=O)N2CCC3(CC2)OCCO3)c(C)o1` (centres undefined), for which the “activity change, negative = inhibition” value was -7.84%. On to `COc1cc(N2C(=O)CC(=O)NC2=O)cc(OC)c1OC`, for which the “activity change, negative = inhibition” value is -3%. As for `Cc1ccc(-n2c(C)nc3ccccc3c2=O)c(C)c1`, the “activity change, negative = inhibition” value was -2.85%. In the case of `Cc1nc2ccccc2c(=O)n1-c1cccc(C(F)(F)F)c1`, the “activity change, negative = inhibition” value was -3.92%.

(Values after PubChem BioAssay AID602292 (National Center for Advancing Translational Sciences (NCATS), 2012).)
